EPAC2 agonist = qHTS for Agonist of cAMP-regulated guanine nucleotide exchange factor 4 (EPAC2): primary screen; EPAC2 activation, biochemical qHTS; response scale: 100% = 6.5 mM cAMP response; Potency, µM (highest dose often 154 µM), without a hit: at the top dose activation, actives largely listed as activators; actives 0.079% (n = 360,000); AID 720711, 2013; also: nearly all actives have a fitted effect of over 50% in size
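Compounds were titrated in qHTS against a Rap1B-BODIPY-GDP (250 nM) complex with EPAC2 (100 nM) and GDP (50 uM). BODIPY-GDP release tracked at 480/540 nm over 30 min at room temperature, normalized to 6.5 mM cAMP.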
USP1-UAF1 inh = Inhibitors of USP1/UAF1: Primary Screen; recombinant USP1/UAF1, Ub-Rhodamine cleavage fluorescence; Potency, µM (doses to about 57.1 µM), for inactives: top-dose activity change, negative = inhibition, usual class: inhibitors; Ubiquitin carboxyl-terminal hydrolase 1 (Homo sapiens), O94782; actives 0.23% (n = 390,000); also: % is scaled to controls: 0 for no effect and ±100 for the full control effect; nearly all actives have a fitted effect of over 60% in size
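High-throughput fluorogenic screen: 1nM USP1/UAF1 complex, Ub-Rho substrate 150nM final, 50mM HEPES pH 7.8 with 0.5mM EDTA, 0.1 mg/ml BSA, 1mM TCEP and 0.01% Tween-20.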
EPAC1 agonist = qHTS for Agonist of cAMP-regulated guanine nucleotide exchange factor 3 (EPAC1): primary screen; Rap guanine nucleotide exchange factor 3 (Homo sapiens), O95398; EPAC1 agonist qHTS, biochemical assay; response scale: 100% = response to 6.5 mM cAMP; Potency, µM (doses to about 154 µM), without a hit: at the highest dose activation, hits mostly activators; actives 0.073% (n = 360,000); AID 720707, 2013; also: nearly all actives have a fitted effect of over 60% in size
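Multi-concentration qHTS readout: loss of Rap1B-bound BODIPY-GDP fluorescence driven by 100 nM EPAC1 with excess GDP (50 uM), monitored kinetically at room temperature; agonist response expressed relative to 6.5 mM cAMP.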
EPAC1 antagonist = qHTS for Antagonist of cAMP-regulated guanine nucleotide exchange factor 3 (EPAC1): primary screen; AID 720709, 2013; Potency, µM (top dose mostly 115 µM), for inactives: at the top dose activity change, negative = inhibition, hits mostly inhibitors; actives 0.14% (n = 360,000); EPAC1 GEF assay, Rap1b-BODIPY-GDP exchange fluorescence;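 also: plate controls were vehicle for no effect and positive control for full effect; nearly all actives have a fitted effect of over 50% in size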
12-LOX inh = Primary qHTS assay for inhibitors of human arachidonate 12S-lipoxygenase (ALOX12): Round 2; Polyunsaturated fatty acid lipoxygenase ALOX12 (Homo sapiens), P18054; purified 12hLO, xylenol orange hydroperoxide absorbance; Potency, µM (highest dose often 108 µM), for the others: at the highest dose activity change, negative = inhibition, hits mostly inhibitors; actives 1.1% (n = 580,000); AID 1671190, 2021; also: % is scaled to controls: 0 for no effect and ±100 for the full control effect
Target sequence (P18054 whole entry, looked up): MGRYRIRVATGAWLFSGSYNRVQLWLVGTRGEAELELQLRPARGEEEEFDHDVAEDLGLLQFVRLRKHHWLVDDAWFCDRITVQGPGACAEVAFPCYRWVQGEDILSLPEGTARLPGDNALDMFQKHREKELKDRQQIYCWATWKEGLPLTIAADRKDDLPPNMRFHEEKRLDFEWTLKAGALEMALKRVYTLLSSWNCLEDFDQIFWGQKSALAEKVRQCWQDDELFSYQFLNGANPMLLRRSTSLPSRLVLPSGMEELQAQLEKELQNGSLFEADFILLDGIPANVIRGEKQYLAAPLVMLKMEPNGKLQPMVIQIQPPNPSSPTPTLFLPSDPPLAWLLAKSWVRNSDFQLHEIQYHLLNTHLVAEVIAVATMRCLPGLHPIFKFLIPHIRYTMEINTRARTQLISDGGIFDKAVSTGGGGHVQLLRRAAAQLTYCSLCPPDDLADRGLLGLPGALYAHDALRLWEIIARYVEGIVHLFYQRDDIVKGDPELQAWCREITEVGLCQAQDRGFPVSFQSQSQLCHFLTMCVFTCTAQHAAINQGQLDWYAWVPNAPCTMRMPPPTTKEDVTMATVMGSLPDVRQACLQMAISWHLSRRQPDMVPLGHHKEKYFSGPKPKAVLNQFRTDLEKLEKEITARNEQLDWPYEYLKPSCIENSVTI
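Hydroperoxide product was detected by ferrous iron/xylenol orange as the 573 to 405 nm absorbance ratio. Arachidonic acid at 40 uM (final) was turned over for 30 min at room temperature by 150 nM human 12hLO, pH 7.0 Hepes buffer, after 15 min compound preincubation.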
EPAC2 antagonist = qHTS for Antagonist of cAMP-regulated guanine nucleotide exchange factor 2 (EPAC2): primary screen; EPAC2 GEF exchange of Rap1B-BODIPY-GDP, fluorescence; actives 0.18% (n = 360,000); AID 720708, 2013; Rap guanine nucleotide exchange factor 4 (Homo sapiens), Q8WZA2; Potency, µM (top dose mostly 114 µM), for inactives: at the top dose activity, negative = inhibition, hits mostly inhibitors; also: % is scaled to controls: 0 for no effect and ±100 for the full control effect; nearly all actives have a fitted effect of over 45% in size
* = called active by the depositor; ? = inconclusive; nt = no result given; ! = not confirmed by another sample; [ ] = dose if it differs, or a comment. Most compounds without a hit are left out; they make up all but 1.3% or so of the library. Calls follow the shape of the dose curve; as a rule, active = well fitted curve in the direction sought with a large enough effect; inconclusive = small, poorly fitted or top-dose-only effect, or another doubt; inactive = no such curve, though single readings can be large; an effect the other way counts as inactive or inconclusive. Potency is read from the fitted curve at half-maximal effect.

SMILES | EPAC2 agonist | USP1-UAF1 inh | EPAC1 agonist | EPAC1 antagonist | 12-LOX inh | EPAC2 antagonist
CSc1nc(C)cc(C)c1S(=O)(=O)c1ccccc1C | 21.0% | -8.4% | 12.6% | -16.7% | 364.1% | 35.5µM*
CCN(CC)c1nc2ccccc2nc1C(C#N)S(=O)(=O)c1ccc(C)cc1 (centres undefined) | nt | nt | nt | nt | 14.1µM* | nt
Cc1ccc(-c2nnc(SCc3nc4ccccc4o3)n2C)cc1 | nt | nt | nt | nt | 13.3% | nt
Cc1ccccc1N1CC(c2nc3ccccc3n2CCC2CCCCC2)CC1=O (centres undefined) | nt | -14.9% | nt | nt | ? | nt
CCCN1C(=O)/C(=C/C=C2\N(CC)c3ccccc3C2(C)C)SC1=S | -11.9% | 75.5% | 22.5% | 16.6% | -2.0% | 21.3%
c1ccc(CSc2ncn(-c3nc(N4CCCCC4)nc(N4CCCCC4)n3)n2)cc1 | nt | nt | nt | nt | -1.7% | nt
S=c1[nH]nc(Nc2ccc(Cl)cc2)s1 | 12.7% | 2.6% | 7.7% | -10.0% | ? | -3.6%
Cc1ccn2cc(-c3ccccc3)cc2c1 | nt | nt | nt | nt | 31.6µM* | nt
O=C(Nc1nc(-c2ccccc2)cs1)c1ccc(Cl)c(N2CCCC2=O)c1 | nt | nt | nt | nt | -44.7% | nt
CC(C)COc1ccc(CN)cc1 | nt | nt | nt | nt | 0.7% | nt
CCCCC[n+]1cccc2c3ccccc3ccc21 | 4.1% | -20.4% | 20.3% | 10.4% | 44.7µM* | -0.5%
O=C(CCC(=O)c1ccc(Cl)cc1)OCC(=O)c1cccc(I)c1 | nt | nt | nt | nt | 2.4% | nt
CCOC(=O)C1CCN(Cc2cc(=O)oc3ccc(Cl)cc23)CC1 | nt | nt | nt | nt | 8.2% | nt
O=C(Nc1ccccc1Cl)C1C(c2ccccc2)C1(Cl)Cl (centres undefined) | 27.5% | -11.5% | 16.4% | -23.0% | ? | 0.4%
CCOC(=O)CSC1=NC(=O)/C(=C/c2ccc(Br)cc2)S1 | 7.8% | -1.5% | 5.2% | -27.1% | 39.8µM* | ?
COc1cccc(C2(c3cccc(OC)c3)CC2C(=O)O)c1 (centres undefined) | nt | nt | nt | nt | -17.5% | nt
O=C(Cn1nc(Cc2ccncc2)c2ccccc2c1=O)N1CCc2ccccc2C1 | 14.4% | 28.2µM* | -6.7% | -6.1% | ? | 0.2%
CCC(C)(C)c1ccc2c(C(=O)N3C[C@H](N)C[C@H]3C(=O)NC)csc2c1 | nt | nt | nt | nt | 12.6µM* | nt
O=C(O)CN1C(=O)/C(=C\c2cc(Br)ccc2OCc2ccc(Cl)cc2)SC1=S | -1.6% | ? | -2.0% | ? | 20µM* | 50.1µM*
O=C(CC[C@@H]1CNC(=O)[C@@H]2C[C@H](NC(=O)c3ccccc3)CN12)NCc1ccc(F)cc1 | nt | nt | nt | nt | 31.6µM* | nt
c1ccc(CN2CCN(c3nc(NCc4ccco4)c4ccccc4n3)CC2)cc1 | -5.6% | -6.3% | 16.7% | -22.2% | 39.8µM* | -12.1%
CCCN(CCC)CC1=C(C(=O)OCC)C(c2ccc(C)cc2)NC(=O)N1 (centres undefined) | nt | nt | nt | nt | 14.1µM* | nt
N[C@@H](Cc1cc(I)c(Oc2ccc(O)c(I)c2)c(I)c1)C(=O)O | -3.5% | ? | -23.5% | 50.1µM*! | ? | ?
O=C(O)c1cccc(NC(=S)NCc2ccccc2)c1 | 10.6% | -6.8% | 8.9% | 5.1% | ? | 2.6%
